Growth data for nine compounds are collected here from PubChem BioAssay (NCI).

Test in all cases: NCI-60 one-dose screen, 48 h (100 = growth as untreated, 0 = no growth, -100 = all killed)
In experiment [1] the test system is SK-MEL-2 melanoma. The settings on record: 10 µM unless noted.
Experiment [2] relates to EKVX NSCLC. The settings on record: 10 µM unless noted.
Experiment [3] relates to SN12C renal. Particulars: 10 µM unless noted.
The test system of experiment [4] is UO-31 renal. Particulars: 10 µM unless noted.
Experiment [5] concerns TK-10 renal. The settings on record: 10 µM unless noted.
The test system of experiment [6] is CAKI-1 renal. The settings on record: 10 µM.
Experiment [7] relates to A498 renal. The settings on record: 10 µM unless noted.
Experiment [8] deals with CCRF-CEM leukemia. Particulars: 10 µM unless noted.
In experiment [9] the test system is MOLT-4 leukemia. Particulars: 10 µM unless noted.
The subject of experiment [10] is SR leukemia. The settings on record: 10 µM unless noted.
For experiment [11], the system named is RPMI-8226 leukemia. Particulars: 10 µM unless noted.
For experiment [12], the system named is OVCAR-8 ovarian. The settings on record: 10 µM unless noted.
Experiment [13] concerns OVCAR-5 ovarian. The settings on record: 10 µM unless noted.
Experiment [14] has as its system OVCAR-4 ovarian. The settings on record: 10 µM unless noted.
Experiment [15] concerns SK-OV-3 ovarian. The settings on record: 10 µM unless noted.
For experiment [16], the system named is IGROV1 ovarian. Particulars: 10 µM unless noted.
Experiment [17] concerns OVCAR-3 ovarian. Particulars: 10 µM unless noted.
Experiment [18] deals with HS 578T breast. The settings on record: 10 µM unless noted.
Experiment [19] concerns NCI/ADR-RES ovarian. The settings on record: 10 µM unless noted.
Experiment [20] has as its system ACHN renal. Particulars: 10 µM unless noted.

This is part of a sample that, as a whole, favours compounds with a hit. Of some 83,000 tested, about 20% had one in any assay.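 Results are percent growth after 48 hours of single-concentration exposure. 100 means growth as in untreated cells, lower positive values show inhibition; negative values down to -100 show cell death.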 Values without a mark were called inactive. Calls of active or inactive are those of the source. The calls were made as follows: active = growth percent below 10; inactive = the rest.

Regarding `COc1ccc(/C=C/C(=O)c2ccc(-n3cc(CN4CCN(c5cc6c(cc5F)c(=O)c(C(=O)O)cn6C5CC5)CC4)nn3)cc2)cc1OC`, the growth in experiment [1] was 97.4%; in [2], 80%; in experiment [3], 14.9%; in [4], 43.5%; in experiment [5] it was 80%; in experiment [6], 60%. In addition, the growth was 54.4% in experiment [7]; 3.05% (active) in experiment [8]; 10.5% in experiment [9]; -12.4% (active) in [10]; -15.8% (active) in experiment [11]; 39.7% in experiment [12]. In addition, the growth in [13] is 72.3%; in [14] it was 73.7%; in experiment [15] it was 67.5%; in experiment [16] it was -24.8% (active); in experiment [17], -16.1% (active); in [18] it was 21.5%. Moreover, in experiment [19], the growth was 82%.

Consider `CCc1c2cc(Cl)ccc2n2cc(Cc3ccccc3)[nH]c(=O)c12`, for which the growth is 97.5% in experiment [1]; 101% in experiment [2]; 101% in experiment [3]; 82.3% in experiment [4]; 120% in experiment [5]; 93.3% in experiment [20]. The growth in experiment [7] is 102%; in experiment [8] it was 93.9%; in [11], 110%; in experiment [12] it was 99.1%; in [13], 93.9%; in [14], 102%. In addition, the growth in experiment [15] is 103%; in [16], 90.5%; in [17], 99.2%; in [18] it was 87.4%; in experiment [19], 100%.

Consider `Cc1ccc(N(CC2=NCCN2)c2cccc(O)c2)cc1`, for which the growth was 107% in experiment [1]; 90.2% in experiment [2]; 94.6% in experiment [3]; 79.7% in experiment [4]; 102% in experiment [5]; 90% in [6]. The growth is 93.8% in experiment [7]; 98.5% in experiment [8]; 97.7% in experiment [9]; 95.3% in experiment [10]; 94.5% in experiment [11]; 95.2% in experiment [12]. Further, the growth in experiment [14] is 103%; in experiment [15] it was 105%; in experiment [16], 90.3%; in experiment [17], 112%; in experiment [18], 101%; in [19], 104%.

`CCN(CC)CC(=O)Nc1c(C)cccc1C`: the growth in experiment [1] is 104%; in experiment [2], 85.2%; in experiment [3] it was 98.8%; in [4] it was 83.2%; in [5], 116%; in experiment [6], 94.3%. The growth was 102% in experiment [7]; 103% in experiment [8]; 104% in experiment [9]; 98.3% in experiment [10]; 114% in experiment [11]; 107% in [12]. The growth was 104% in [14]; 109% in experiment [15]; 106% in experiment [16]; 118% in [17]; 110% in experiment [18]; 104% in experiment [19].

In the case of `O=C(CNc1cccnc1)Nc1ccc(C(=O)/C=C/c2ccc(Cl)cc2)cc1`, the growth in [1] is 84.4%; in experiment [2] it was 95%; in experiment [3], 88.7%; in experiment [4], 77.7%; in experiment [5], 106%; in experiment [20], 101%. Also, the growth in experiment [7] was 86.9%; in experiment [8], 26.6%; in experiment [11], 21.7%; in [12] it was 98.1%; in [13], 92.7%; in [14] it was 87.1%. Further, the growth was 111% in [15]; 95.1% in experiment [16]; 89.8% in experiment [17]; 82.1% in experiment [18]; 98% in [19].

Regarding `COc1cc(/C=C/C(=O)c2ccc(Oc3ncnc4ccccc34)cc2)cc(OC)c1OC`, the growth was 94.6% in experiment [1]; 87% in experiment [2]; 68.3% in [3]; 51.6% in [4]; 100% in [5]; 104% in [7]. Besides, the growth in [8] was 36.6%; in [9] it was 62.3%; in experiment [10], 38.1%; in experiment [11] it was 24.3%; in experiment [12], 74.9%; in experiment [13] it was 88.2%. For the same compound, the growth in [14] was 73.6%; in experiment [15], 83.6%; in experiment [16], 66.5%; in experiment [17], 35.6%; in experiment [18], 97.1%; in experiment [19] it was 70.3%.

Regarding `COc1ccc(Cl)cc1NC(=O)c1cc2c(n1C)-c1nc(NC(=O)C(C)C)sc1CC2`, the growth in experiment [1] is 64.6%; in experiment [2] it was 91.3%; in experiment [3] it was 94.5%; in experiment [4], 76.7%; in experiment [5], 92%; in experiment [7] it was 93.2%. For the same compound, the growth in experiment [8] is 84.4%; in experiment [9], 80.2%; in experiment [10] it was 79.1%; in experiment [11] it was 82.7%; in experiment [12], 81.8%; in experiment [13] it was 108%. Besides, the growth in experiment [14] is 66%; in experiment [15] it was 82.9%; in experiment [16], 104%; in [17], 111%; in experiment [18], 83.4%; in experiment [19], 90.5%.

As to `COc1ccc(-c2ccc(NC(=O)Nc3ccc(Cl)c(C(F)(F)F)c3)c(C)n2)cc1`, the growth in experiment [1] is 62.1%; in experiment [2], 49.2%; in [3], 57.4%; in experiment [4], 39.3%; in experiment [5], 65.9%; in experiment [7] it was 57.7%. For the same compound, the growth in [8] was 29.9%; in experiment [9] it was 24.6%; in [10], 35.7%; in experiment [11] it was 9.87% (active); in experiment [12] it was 57.4%; in experiment [13], 89.1%. For the same compound, the growth in experiment [14] was 45.1%; in experiment [15] it was 68.1%; in experiment [16] it was 52.9%; in [17], 27.6%; in experiment [18] it was 77%; in experiment [19] it was 49.8%.

`O=C(/C=C/c1ccccc1)Oc1ccc(/C=C/c2cc(OC(=O)/C=C/c3ccccc3)cc(OC(=O)/C=C/c3ccccc3)c2)cc1`: the growth in [1] is 105%; in experiment [2], 99.1%; in experiment [3] it was 106%; in experiment [4] it was 82.9%; in experiment [5], 87%; in [7], 91.3%. The growth was 91.1% in [8]; 86.8% in [9]; 92% in experiment [10]; 99.8% in experiment [11]; 84.7% in experiment [12]; 96.6% in experiment [13]. Moreover, the growth in [14] was 100%; in experiment [15], 86.5%; in [16], 98.6%; in experiment [17], 107%; in experiment [18], 95.9%; in [19], 103%.
